The record followed here is a collection of fitness landscapes (doi:10.1038/s41467-024-54723-y).

Whole data set: some 18,000 sequences, median “TetR repression strength (sort-seq, GFP reporter)” near 0.23, cut for the highest 2% near 0.68. Only a selection was taken, and the highest values are over-represented in it overall.

Chain of TetR (class B, Tn10) (P04483 whole entry): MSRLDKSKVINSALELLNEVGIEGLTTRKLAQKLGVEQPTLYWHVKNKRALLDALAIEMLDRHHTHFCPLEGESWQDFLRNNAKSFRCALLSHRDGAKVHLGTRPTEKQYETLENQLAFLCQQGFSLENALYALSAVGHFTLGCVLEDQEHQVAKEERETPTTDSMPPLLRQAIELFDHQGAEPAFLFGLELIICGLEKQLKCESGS

This assay addresses TetR (class B, Tn10) (UniProt P04483). As to the kind of experiment: TetR repression strength (sort-seq, GFP reporter) (relative to tetO2 = 1); higher = stronger repression. The conditions noted are these: E. coli. The method, boiled down: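 In LB with 50 µg/mL chloramphenicol, E. coli SIG10-MAX holding a low-copy library with eight randomized operator positions between a constitutive promoter and sfGFP, plus constitutive TetR, grew for 5 h at 37 °C. FACS then sorted 10^6 cells into 13 fluorescence bins for Illumina sequencing of each bin. Repression strength equals the top bin index plus one less the read-weighted mean bin, normalized to the unaltered operator. Values from three independent transformations were averaged when reads were ≥30 in every replicate and the CV was ≤0.5.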
As for TCCCTGGGAGTTAGTGAGA, the TetR repression strength was 0.146.
The figure for TCCCTGTTAGTGGGAGAGA is 0.189.
As for TCCCTATCAGTGTTAGAGA, the figure is 0.974; as for TCCCCTCAAGTCGAGGAGA, 0.125; as for TCCCAGCGAGTAGACGAGA, 1.03.
Sequence TCCCTATCAGTGGGCGAGA yielded a TetR repression strength of 0.541.
As for TCCCGAGCAGTGGAGGAGA, the figure is 0.35; as for TCCCGGAAAGTCTAGGAGA, 0.216; as for TCCCCGGGAGTGGGCGAGA, 0.993.
The figure for TCCCGCTAAGTGATAGAGA is 0.69; for TCCCAGTCAGTGATCGAGA it is 0.322.
The figure for TCCCGCTAAGTGCTAGAGA is 0.36; for TCCCGAGAAGTCGCGGAGA it is 0.0355; for TCCCCAGCAGTTTCCGAGA it is 0.275.
Regarding TCCCGAGCAGTAACAGAGA, the TetR repression strength stood at 0.752.
As for TCCCTCGGAGTCTGCGAGA, the figure is 0.522; as for TCCCAGTAAGTAGCCGAGA, 0.0168; as for TCCCACTGAGTTGGAGAGA, 0.16.
TCCCGGTCAGTGGTCGAGA displayed a TetR repression strength of 0.633.
Turning to TCCCTTACAGTAGCGGAGA, the TetR repression strength is 0.0543.
As for TCCCTCTTAGTTTGCGAGA, the figure is 0.796; as for TCCCTTCAAGTGCCCGAGA, 0.415.
As for TCCCCAGAAGTGATTGAGA, the figure is 1.1; as for TCCCGTGTAGTTGTTGAGA, 0.0138.
For TCCCCAATAGTAGTCGAGA, the TetR repression strength is 0.459.
The figure for TCCCACACAGTCGGAGAGA is 0.333; for TCCCTAGTAGTACGCGAGA it is 0.0159.
TCCCCAAAAGTGGGGGAGA yielded a TetR repression strength of 0.196.
As for TCCCTGGCAGTGTGTGAGA, the figure is 0.164.
The sequence TCCCCAAGAGTTATAGAGA yielded a TetR repression strength of 0.281.
As for TCCCGAGTAGTTAACGAGA, the figure is 0.857.
The sequence TCCCGGCGAGTGGGGGAGA returned a TetR repression strength of 0.193.
In the case of TCCCGAGGAGTGGCTGAGA, the TetR repression strength was 0.0686.
As for TCCCAACTAGTAAATGAGA, the figure is 0.567; as for TCCCTCTAAGTTGAGGAGA, 0.0793.
As for TCCCCGCAAGTTGATGAGA, the figure is 0.85.
The figure for TCCCGAGCAGTGATTGAGA is 0.701.
In turn, TCCCCAGTAGTGTAAGAGA showed a TetR repression strength of 0.139.
As for TCCCTTCAAGTCATTGAGA, the figure is 0.0199; as for TCCCACGCAGTGGGGGAGA, 0.188.
In the case of TCCCGTGGAGTAGCAGAGA, the TetR repression strength is 0.169.
For the sequence TCCCTTGTAGTCGGGGAGA, the TetR repression strength worked out at 0.938.
The figure for TCCCGGGCAGTCGTCGAGA is 0.311; for TCCCGATGAGTTGCTGAGA it is 0.124; for TCCCGTATAGTGGGGGAGA it is 0.0618.
The figure for TCCCCAGGAGTGGTAGAGA is 0.189; for TCCCTGTAAGTTGACGAGA it is 0.1.
As for TCCCCTCCAGTTCTGGAGA, the figure is 0.342; as for TCCCTGAAAGTGACGGAGA, 0.506.
In turn, TCCCTGCAAGTGGAAGAGA gave a TetR repression strength of 0.276.
The figure for TCCCTCGTAGTGGGTGAGA is 0.815; for TCCCGTAGAGTAATGGAGA it is 0.344; for TCCCATCCAGTCAATGAGA it is 0.0518.
As for TCCCCATTAGTACGTGAGA, the figure is 0.214.
The figure for TCCCGCTCAGTTGTAGAGA is 0.421; for TCCCGGAGAGTCCTTGAGA it is 0.295.
Sequence TCCCATGGAGTGTTAGAGA displayed a TetR repression strength of 0.246.
The figure for TCCCCTGCAGTATGAGAGA is 0.855; for TCCCTTGTAGTTGAAGAGA it is 0.148.
The figure for TCCCTATAAGTTACTGAGA is 0.711; for TCCCTATCAGTGACTGAGA it is 0.722.
In the case of TCCCCGGAAGTAGGCGAGA, the TetR repression strength amounted to 0.186.
TCCCAGTGAGTGTCGGAGA gave a TetR repression strength of 0.183.
The figure for TCCCAGAGAGTAGACGAGA is 0.217; for TCCCGTGTAGTAGGAGAGA it is 0.17.
The figure for TCCCGGTCAGTGACAGAGA is 0.666; for TCCCGGGCAGTAATCGAGA it is 0.121; for TCCCATCTAGTGAGTGAGA it is 0.316.
On to TCCCAGGCAGTAAGGGAGA, for which the TetR repression strength was 0.0777.
As for TCCCGTGGAGTTTCTGAGA, the figure is 0.0476.
The figure for TCCCTTCAAGTGCTCGAGA is 0.24; for TCCCAGGTAGTCGGCGAGA it is 0.113.
As for TCCCTATGAGTTCGAGAGA, the figure is 0.195; as for TCCCGGGCAGTGATAGAGA, 0.571.
TCCCTTTTAGTGAATGAGA had a TetR repression strength of 0.889.
The figure for TCCCACGGAGTCGGCGAGA is 0.148.
TCCCGTCGAGTGGGAGAGA displayed a TetR repression strength of 0.494.
The figure for TCCCTTATAGTGCCTGAGA is 0.162.
As for TCCCTGTGAGTGCTCGAGA, the figure is 1.14; as for TCCCTGACAGTTGGCGAGA, 0.301.
Take TCCCGGTTAGTATGCGAGA: the TetR repression strength is 0.19.
The figure for TCCCCAGAAGTCGTTGAGA is 0.061.
As for TCCCCTGTAGTCGGGGAGA, the figure is 0.858.
The figure for TCCCAAATAGTCGTGGAGA is 0.415.
Take TCCCTATAAGTAGGAGAGA: the TetR repression strength came out at 0.228.
As for TCCCAGTCAGTCTTTGAGA, the figure is 0.726.
The figure for TCCCTTACAGTCCACGAGA is 0.808; for TCCCCGTCAGTTTGCGAGA it is 0.741.
In turn, TCCCTCTAAGTTAGTGAGA displayed a TetR repression strength of 0.241.
The figure for TCCCAATGAGTCAATGAGA is 0.207.
As for TCCCGTTAAGTGCGAGAGA, the figure is 0.109.
Sequence TCCCGACGAGTCGACGAGA yielded a TetR repression strength of 0.178.
TCCCTACTAGTACGGGAGA displayed a TetR repression strength of 0.394.
As for TCCCGTCGAGTAAAGGAGA, the figure is 0.22; as for TCCCGCTTAGTCCGTGAGA, 0.183; as for TCCCCTCGAGTGTTTGAGA, 0.92.
The figure for TCCCTTGCAGTGATCGAGA is 0.654; for TCCCTCTCAGTTGATGAGA it is 0.736.
The figure for TCCCTATTAGTGACTGAGA is 0.345; for TCCCGCCGAGTGGACGAGA it is 0.514; for TCCCATCCAGTGGGGGAGA it is 0.175.
As for TCCCGGTTAGTAATTGAGA, the TetR repression strength worked out at 0.345.
